# Assay outcomes deposited in PubChem BioAssay by University of Kansas High Throughput Screening Laboratory.
# Pf apPOL block = Pf-apPOL inhibitors, biochemical, fluorescence | Recombinant Pf-apPOL, molecular beacon fluorescence, 1.5 h | inhibition, % at 10 µM | 0.25% of 210,000 active | Plasmodium falciparum apicoplast DNA polymerase (apPOL) | AID 1794808, 2022
# mHTT-CaM PPI inh = mutant huntingtin-calmodulin interaction inhibitors – biochemical, AlphaScreen, primary screen. P42858. AlphaScreen His-mHTT/GST-CaM binding, luminescence. inhibition, % at 15 µM. 3.6% of 190,000 active. AID 1671202, 2021
# Target sequence (P42858 whole entry, looked up, change not shown): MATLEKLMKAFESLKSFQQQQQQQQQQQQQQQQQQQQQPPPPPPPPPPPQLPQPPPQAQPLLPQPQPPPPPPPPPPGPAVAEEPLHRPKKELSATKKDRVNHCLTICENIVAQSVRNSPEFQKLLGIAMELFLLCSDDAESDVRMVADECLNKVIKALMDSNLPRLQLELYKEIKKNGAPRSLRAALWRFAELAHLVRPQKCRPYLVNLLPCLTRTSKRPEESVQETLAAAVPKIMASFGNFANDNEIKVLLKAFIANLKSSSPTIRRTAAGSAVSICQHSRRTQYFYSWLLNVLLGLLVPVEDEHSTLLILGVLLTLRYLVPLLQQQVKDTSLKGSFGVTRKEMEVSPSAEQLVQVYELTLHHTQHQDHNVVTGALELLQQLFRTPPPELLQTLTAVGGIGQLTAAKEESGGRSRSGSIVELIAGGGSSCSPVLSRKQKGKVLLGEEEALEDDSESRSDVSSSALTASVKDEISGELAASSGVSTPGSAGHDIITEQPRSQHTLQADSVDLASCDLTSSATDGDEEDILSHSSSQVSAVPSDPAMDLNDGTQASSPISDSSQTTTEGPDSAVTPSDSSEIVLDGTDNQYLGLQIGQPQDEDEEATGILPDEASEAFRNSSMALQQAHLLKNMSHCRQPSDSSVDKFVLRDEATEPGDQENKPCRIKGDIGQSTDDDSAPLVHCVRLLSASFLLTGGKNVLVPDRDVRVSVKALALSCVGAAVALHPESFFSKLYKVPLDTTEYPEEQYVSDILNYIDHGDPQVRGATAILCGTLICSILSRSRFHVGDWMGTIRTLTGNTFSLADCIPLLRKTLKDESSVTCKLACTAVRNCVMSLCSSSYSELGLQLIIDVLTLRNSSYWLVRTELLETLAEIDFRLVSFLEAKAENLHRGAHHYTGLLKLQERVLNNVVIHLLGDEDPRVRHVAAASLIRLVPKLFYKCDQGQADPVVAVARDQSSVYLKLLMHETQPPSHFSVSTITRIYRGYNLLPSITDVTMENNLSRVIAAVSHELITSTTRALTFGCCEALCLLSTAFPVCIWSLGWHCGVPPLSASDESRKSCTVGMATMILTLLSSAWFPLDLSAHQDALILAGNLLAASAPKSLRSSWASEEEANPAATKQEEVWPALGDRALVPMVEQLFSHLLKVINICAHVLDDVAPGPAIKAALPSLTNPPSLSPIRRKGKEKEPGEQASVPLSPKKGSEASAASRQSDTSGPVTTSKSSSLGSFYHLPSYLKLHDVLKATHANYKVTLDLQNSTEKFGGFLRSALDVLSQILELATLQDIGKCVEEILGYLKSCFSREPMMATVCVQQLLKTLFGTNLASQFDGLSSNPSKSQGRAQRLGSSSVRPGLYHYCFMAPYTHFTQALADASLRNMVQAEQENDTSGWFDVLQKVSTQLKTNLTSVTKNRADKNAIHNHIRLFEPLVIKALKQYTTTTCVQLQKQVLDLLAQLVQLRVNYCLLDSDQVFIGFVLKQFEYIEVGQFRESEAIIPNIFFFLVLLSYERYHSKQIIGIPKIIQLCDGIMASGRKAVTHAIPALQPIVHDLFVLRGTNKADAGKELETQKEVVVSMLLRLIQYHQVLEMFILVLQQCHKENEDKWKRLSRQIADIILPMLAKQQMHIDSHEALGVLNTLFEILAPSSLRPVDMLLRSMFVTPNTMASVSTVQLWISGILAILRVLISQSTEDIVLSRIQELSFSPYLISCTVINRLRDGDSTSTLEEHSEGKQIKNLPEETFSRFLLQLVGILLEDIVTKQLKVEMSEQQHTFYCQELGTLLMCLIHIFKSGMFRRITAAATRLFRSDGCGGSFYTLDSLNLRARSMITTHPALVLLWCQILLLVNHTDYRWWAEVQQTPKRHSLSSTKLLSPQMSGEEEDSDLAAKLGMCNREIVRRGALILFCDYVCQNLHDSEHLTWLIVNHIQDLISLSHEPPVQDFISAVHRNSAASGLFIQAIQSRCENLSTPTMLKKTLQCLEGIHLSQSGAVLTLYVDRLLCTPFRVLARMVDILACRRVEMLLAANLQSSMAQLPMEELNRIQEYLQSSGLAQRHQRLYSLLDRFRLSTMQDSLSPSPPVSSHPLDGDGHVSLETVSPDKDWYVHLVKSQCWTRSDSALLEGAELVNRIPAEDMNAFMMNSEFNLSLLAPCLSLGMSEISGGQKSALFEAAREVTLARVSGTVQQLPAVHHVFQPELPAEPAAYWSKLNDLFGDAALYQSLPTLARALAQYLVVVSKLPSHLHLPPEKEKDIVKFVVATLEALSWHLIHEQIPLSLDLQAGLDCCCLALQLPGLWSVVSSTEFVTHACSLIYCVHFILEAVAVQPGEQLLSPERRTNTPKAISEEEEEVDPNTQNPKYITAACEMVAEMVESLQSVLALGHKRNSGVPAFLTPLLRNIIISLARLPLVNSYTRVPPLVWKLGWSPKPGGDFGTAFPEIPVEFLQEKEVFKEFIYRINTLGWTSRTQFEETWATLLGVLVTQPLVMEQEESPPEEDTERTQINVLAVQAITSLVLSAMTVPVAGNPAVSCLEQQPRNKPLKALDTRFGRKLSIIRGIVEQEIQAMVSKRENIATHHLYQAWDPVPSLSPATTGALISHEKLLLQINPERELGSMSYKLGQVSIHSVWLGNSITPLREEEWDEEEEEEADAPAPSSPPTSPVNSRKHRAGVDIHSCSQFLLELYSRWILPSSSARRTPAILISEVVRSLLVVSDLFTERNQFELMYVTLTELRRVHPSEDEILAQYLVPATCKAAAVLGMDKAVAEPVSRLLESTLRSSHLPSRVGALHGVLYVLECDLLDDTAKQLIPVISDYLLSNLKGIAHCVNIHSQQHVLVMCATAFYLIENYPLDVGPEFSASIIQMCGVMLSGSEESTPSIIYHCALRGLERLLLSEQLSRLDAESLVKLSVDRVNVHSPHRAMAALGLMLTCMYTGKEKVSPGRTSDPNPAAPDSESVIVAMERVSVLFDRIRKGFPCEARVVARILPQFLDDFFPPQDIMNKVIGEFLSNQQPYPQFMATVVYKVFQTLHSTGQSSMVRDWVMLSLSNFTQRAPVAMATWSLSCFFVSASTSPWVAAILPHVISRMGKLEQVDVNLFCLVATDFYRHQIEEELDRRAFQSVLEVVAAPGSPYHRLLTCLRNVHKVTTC
# A number is an active result; - = inactive; . = no result given; ! = not confirmed by another sample. Sampled rows, rich in hits. Any-hit rate of the full collection: about 3.6%. No stated cut-off is given here; in the data, active means inhibition above about 50%; inactive means the rest.
SMILES,Pf apPOL block,mHTT-CaM PPI inh
Cc1cc(-c2nnc(NC(=O)C3CCCN(S(=O)(=O)c4cccs4)C3)o2)nn1C (configuration not stated),-,51
O=C1CC(c2ccccc2)CC2=C1C(c1ccccc1C(F)(F)F)Nc1ccccc1N2 (configuration not stated),-,-
COc1ccc(C(C)NC(=O)c2cn3c(n2)CSCC3)cc1OC (configuration not stated),-,-
COc1cc(NC(=O)C(c2ccccc2)c2ccccc2)c(Cl)cc1NC(=O)c1ccccc1,-,-
COc1ccccc1NS(=O)(=O)c1ccc2[nH]c3c(c2c1)CCCCC3,-,97
COc1ccc(/C=C2\CCC3=C2OC(N)=C(C#N)C3c2ccc(OC)cc2)cc1 (configuration not stated),-,63.0
C[C@@H](c1ccccc1)N1C[C@@H](COCc2ccccc2)Oc2cc(N3CC[C@@H](O)C3)ccc2S1(=O)=O,-,56
O=C(Nc1cccc(-c2ccc(N3CCOCC3)nn2)c1)c1cc(-c2ccco2)on1,-,55
Cc1[nH]cnc1C(=O)NN=Cc1ccc([N+](=O)[O-])s1,-,.
O=C(Cn1ccc2c(=O)[nH]ccc21)Nc1cccc(Br)c1,-,-
Cc1[nH]c2ccccc2c1-c1csc(-c2cccnc2)n1,-,-
COc1cccc(C(=O)NC(c2ccc([N+](=O)[O-])cc2)c2cc(Cl)c3cccnc3c2O)c1 (configuration not stated),-,-
COc1ccc(C2CC(=O)C3=C(C2)Nc2ccccc2NC3c2ccc(C(F)(F)F)cc2)cc1 (configuration not stated),-,53
O=C1CC(C(=O)N2CCc3ccccc3C2)CN1CCc1c[nH]c2ccc(Cl)cc12 (configuration not stated),-,65.0
O=C1C(=O)N(CN2CCCCCC2)c2ccccc21,-,77
CCN1CCC2(CC1)N=C(c1cc(Cl)ccc1O)CC(c1ccc(OC)cc1)N2 (configuration not stated),-,100
COc1ccccc1N(C)c1cc2c(c3c1ccn3C)C1CCC2O1 (configuration not stated),-,67
Cc1ccccc1N1CCN(C(=O)c2cc(C)n3nccc3n2)CC1,-,-
Cn1ccc2c(N(Cc3ccccc3)Cc3ccccc3)cc3c(c21)C1CCC3O1 (configuration not stated),-,-
O=c1c2c3c(sc2nnn1Cc1ccccc1F)CCCC3,-,-
Cc1ccc(C(=O)N2CCC(n3nc(-c4ccsc4)ccc3=O)CC2)s1,-,100
COC(=O)Cn1nnnc1-c1ccc(Cl)cc1,-,.
Cc1cccc(C2CCCN2C(=O)c2cc(C(F)(F)F)nn2C)c1 (configuration not stated),-,-
O=C1Nc2ccc(Br)cc2C1=Nc1ccc2oc(-c3ccccc3)nc2c1,-,-
COc1ccccc1C1CC(c2c(-c3ccccc3)c3cc(Br)ccc3[nH]c2=O)=NO1 (configuration not stated),-,-
SMILES,Pf apPOL block,mHTT-CaM PPI inh
Cc1ccc(NCCC(=O)c2cccc([N+](=O)[O-])c2)cc1,-,-
CC(C)c1nc(CN2CCN(c3ccccc3F)CC2)cc(=O)[nH]1,-,-
O=C(NCc1cccnc1)c1nn2c(c1Cl)NC(c1cccs1)CC2C(F)(F)F (configuration not stated),-,-
O=C1CSC(c2ccc(Cl)cc2Cl)N1C1CCCCC1 (configuration not stated),-,-
CSC(=CC(=O)c1ccccc1)Nc1ccccc1Cl,-,.
CCc1nc(C2CCCN(C(=O)Cc3c[nH]c4ccccc34)C2)n[nH]1 (configuration not stated),-,61
COc1cc(OC)c(C2C(C#N)=C(N)SC(N)=C2C#N)cc1OC,.,70.5
CC(C)n1cc(C2=CCN(C(=O)Nc3ccc(Cl)cc3)CC2)c2cccnc21,-,-
CCn1nnc2c(N3CCN(S(=O)(=O)c4cccc(Cl)c4)CC3)ncnc21,-,-
CSc1ccccc1N1C(=O)C2CC(C)=C(C)CC2C1=O (configuration not stated),-,-
CCOc1ccc(C=C2Oc3cc(OC(=O)CC)ccc3C2=O)cc1,-,-
Cc1cc(C(=O)Nc2c(Cl)cccc2Cl)no1,-,-
CNC(=O)c1cc2c(C)nn(-c3cccc(F)c3)c2s1,-,-
Cc1cccc(C(=O)NC(Nc2cccc([N+](=O)[O-])c2)C(Cl)(Cl)Cl)c1 (configuration not stated),-,-
COc1cccc(NC(=O)c2ccc3c(c2)C(=O)N(CC(C)C)C3=O)c1,-,-
COc1ccc(S(=O)(=O)Nc2ccccc2F)cc1,-,-
Cc1cccc(NC(=O)N2CCC(C(=O)NCc3csc(-c4ccccc4)n3)CC2)c1,-,-
CCOc1ccccc1NC(=O)c1c(NCc2ccccn2)sc2c1CCC(C)C2 (configuration not stated),-,-
O=[N+]([O-])c1cccc2c1NC(c1cccc(Cl)c1Cl)C1CC=CC21 (configuration not stated),-,73
COc1ccc([C@H]2C[C@H](O)[C@@H](n3cc(COC(=O)c4ccccc4)nn3)CN2CC2CCCCC2)cc1,-,68.9
COc1ccccc1OCC(=O)NCc1ccccn1,-,-
